Measured values reported in PubChem BioAssay AID1159580 (chemical genetic matrix, 2015).
Where “and” joins values, the source holds several entries; their conditions need not be identical. Equal values may be shown once. The whole screen tested about 5,500 compounds, of which about 2,000 (36%) were called active. Roughly 18% stayed inconclusive and do not appear here. Rule as the data show it: active = normalized growth mostly below about 0.91 (no sharp cut-off); inconclusive = no clear call, values can overlap the other calls; inactive = mostly above about 0.92. The list shows a part of the results.

Experiment: chemical genetic growth profiling, strain panel (AID 1159580);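 also: tested at 20 µM; growth read once vehicle control cultures reached saturation at 30 °C; 1 = growth at the plate median or of vehicle wells; lower values mean less growth of the strain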
Settings: S. cerevisiae deletion strains, growth OD

Measured: normalized growth

CCCCCCCCCCCCC[N+](C)(C)Cc1ccccc1
active: locus YAL013W, strain DEP1, active compounds read low 0.0555 | locus YAL021C, strain ccr4, active compounds read low 0.0637 | locus YAL026C, strain drs2, active compounds read low 0.0609 | locus YAL030W, strain snc1, active compounds read low 0.0556 | locus YBL061C, strain skt5, active compounds read low 0.0585 | locus YBR009C, strain hhf1, active compounds read low 0.0639 | locus YBR021W, strain FUR4, active compounds read low 0.0876 | locus YBR023C, strain chs3, active compounds read low 0.0617 | locus YBR171W, strain sec66, active compounds read low 0.0746 | locus YBR229C, strain ROT2, active compounds read low 0.0463 | locus YBR231C, strain swc5, active compounds read low 0.0605 | locus YBR279W, strain paf1, active compounds read low 0.0571 | locus YCL011C, strain gbp2, active compounds read low 0.0555 | locus YCL016C, strain dcc1, active compounds read low 0.0666 | locus YCL029C, strain bik1, active compounds read low 0.0604 | locus YCL069W, strain vba3, active compounds read low 0.0638 | locus YCR088W, strain abp1, active compounds read low 0.059 | locus YDL005C, strain med2, active compounds read low 0.073 | locus YDL035C, strain GPR1, active compounds read low 0.0501 | locus YDL040C, strain nat1, active compounds read low 0.0568 | locus YDL074C, strain BRE1, active compounds read low 0.078 | locus YDL101C, strain DUN1, active compounds read low 0.0549 | locus YDL134C, strain PPH21, active compounds read low 0.0476 | locus YDL185W, strain tfp1, active compounds read low 0.0592 | locus YDL192W, strain arf1, active compounds read low 0.0605 | locus YDR001C, strain nth1, active compounds read low 0.0567 | locus YDR069C, strain doa4, active compounds read low 0.0672 | locus YDR101C, strain arx1, active compounds read low 0.0615 | locus YDR137W, strain rgp1, active compounds read low 0.12 | locus YDR159W, strain sac3, active compounds read low 0.0884 | locus YDR162C, strain NBP2, active compounds read low 0.0468 | locus YDR195W, strain ref2 0.118 | locus YDR297W, strain sur2, active compounds read low 0.0581 | locus YDR318W, strain mcm21, active compounds read low 0.063 | locus YDR334W, strain swr1, active compounds read low 0.0601 | locus YDR335W, strain msn5, active compounds read low 0.0563 | locus YDR388W, active compounds read low 0.0567 | locus YDR392W, strain spt3, active compounds read low 0.0701 | locus YDR502C, strain sam2, active compounds read low 0.0651 | locus YEL003W, strain gim4, active compounds read low 0.0517 | locus YEL037C, strain rad23, active compounds read low 0.0542 | locus YEL061C, strain CIN8 (second series), active compounds read low 0.0587 | locus YEL061C, strain CIN8, active compounds read low 0.0483 | locus YER015W, strain faa2, active compounds read low 0.0622 | locus YER016W, strain bim1, active compounds read low 0.063 | locus YER110C, active compounds read low 0.0733 | locus YER111C, strain swi4, active compounds read low 0.0674 | locus YER155C, strain BEM2 (second series), active compounds read low 0.0862 | locus YER155C, strain BEM2, active compounds read low 0.0618 | locus YER167W, strain BCK2, active compounds read low 0.0502 | locus YFR010W, strain ubp6, active compounds read low 0.0662 | locus YGL078C, strain dbp3, active compounds read low 0.0681 | locus YGL086W, strain mad1, active compounds read low 0.0582 | locus YGL167C, strain pmr1, active compounds read low 0.0698 | locus YGL173C, strain kem1, active compounds read low 0.0657 | locus YGL227W, strain vid30, active compounds read low 0.0603 | locus YGL240W, strain doc1, active compounds read low 0.0764 | locus YGL248W, strain PDE1, active compounds read low 0.0462 | locus YGL253W, strain hxk2, active compounds read low 0.0524 | locus YGR078C, strain PAC10, active compounds read low 0.0524 | locus YGR135W, strain pre9, active compounds read low 0.0647 | locus YGR229C, strain SMI1, active compounds read low 0.0592 | locus YGR252W, strain gcn5, active compounds read low 0.206 | locus YHR013C, strain ard1, active compounds read low 0.102 | locus YHR027C, strain rpn1, active compounds read low 0.0626 | locus YHR030C, strain SLT2, active compounds read low 0.0492 and 0.104 | locus YHR079C, strain IRE1 (second series), active compounds read low 0.0567 | locus YHR079C, strain IRE1, active compounds read low 0.111 | locus YHR094C, strain hxt1, active compounds read low 0.058 | locus YHR129C, strain ARP1, active compounds read low 0.0544 | locus YHR142W, strain chs7, active compounds read low 0.0737 | locus YHR200W, strain rpn10, active compounds read low 0.0601 | locus YIL066C, strain RNR3, active compounds read low 0.0508 | locus YIL073C, strain SPO22, active compounds read low 0.129 | locus YIL125W, strain kgd1, active compounds read low 0.0665 | locus YIR030C, strain dcg1, active compounds read low 0.0594 | locus YJL092W, strain hpr5, active compounds read low 0.0601 | locus YJL095W, strain BCK1 (second series), active compounds read low 0.0575 | locus YJL095W, strain BCK1, active compounds read low 0.0546 and 0.0934 | locus YJL115W, strain asf1, active compounds read low 0.0698 | locus YJL129C, strain trk1, active compounds read low 0.0815 | locus YJL134W, strain LCB3, active compounds read low 0.0471 | locus YJL154C, strain vps35, active compounds read low 0.0584 | locus YJL164C, strain tpk1, active compounds read low 0.0596 | locus YJL166W, strain qcr8, active compounds read low 0.0642 | locus YJL168C, strain set2, active compounds read low 0.0571 | locus YJL187C, strain SWE1 (second series), active compounds read low 0.0466 | locus YJR043C, strain POL32, active compounds read low 0.0593 | locus YJR066W, strain TOR1, active compounds read low -0.000757
